# Laboratory results published in the supplement of paper PMC11624193, “Coupling cellular drug-target engagement to downstream pharmacology with CeTEAM” (Nature Communications, 2024).
# A number with no mark means an inactive call.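 How the source made its calls: active = log2 fold change beyond 2 SD from the library mean after excluding viability outliers; inactive = within 2 SD.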
# Molecular target: PARP1 L713F-nLuc biosensor (HCT116) (UniProt P09874)
# Experiment: PARP1 L713F-nLuc/akaLuc ratio relative to DMSO control (biosensor stabilization) (fold change); higher = more PARP1 biosensor stabilization (target engagement / stabilizer), active = hit call of the paper
# Conditions: stock concentration (mM; final µM = stock mM x 1): 10; 24 h
# Chain of PARP1 L713F-nLuc biosensor (HCT116) (P09874 whole entry L713F, looked up): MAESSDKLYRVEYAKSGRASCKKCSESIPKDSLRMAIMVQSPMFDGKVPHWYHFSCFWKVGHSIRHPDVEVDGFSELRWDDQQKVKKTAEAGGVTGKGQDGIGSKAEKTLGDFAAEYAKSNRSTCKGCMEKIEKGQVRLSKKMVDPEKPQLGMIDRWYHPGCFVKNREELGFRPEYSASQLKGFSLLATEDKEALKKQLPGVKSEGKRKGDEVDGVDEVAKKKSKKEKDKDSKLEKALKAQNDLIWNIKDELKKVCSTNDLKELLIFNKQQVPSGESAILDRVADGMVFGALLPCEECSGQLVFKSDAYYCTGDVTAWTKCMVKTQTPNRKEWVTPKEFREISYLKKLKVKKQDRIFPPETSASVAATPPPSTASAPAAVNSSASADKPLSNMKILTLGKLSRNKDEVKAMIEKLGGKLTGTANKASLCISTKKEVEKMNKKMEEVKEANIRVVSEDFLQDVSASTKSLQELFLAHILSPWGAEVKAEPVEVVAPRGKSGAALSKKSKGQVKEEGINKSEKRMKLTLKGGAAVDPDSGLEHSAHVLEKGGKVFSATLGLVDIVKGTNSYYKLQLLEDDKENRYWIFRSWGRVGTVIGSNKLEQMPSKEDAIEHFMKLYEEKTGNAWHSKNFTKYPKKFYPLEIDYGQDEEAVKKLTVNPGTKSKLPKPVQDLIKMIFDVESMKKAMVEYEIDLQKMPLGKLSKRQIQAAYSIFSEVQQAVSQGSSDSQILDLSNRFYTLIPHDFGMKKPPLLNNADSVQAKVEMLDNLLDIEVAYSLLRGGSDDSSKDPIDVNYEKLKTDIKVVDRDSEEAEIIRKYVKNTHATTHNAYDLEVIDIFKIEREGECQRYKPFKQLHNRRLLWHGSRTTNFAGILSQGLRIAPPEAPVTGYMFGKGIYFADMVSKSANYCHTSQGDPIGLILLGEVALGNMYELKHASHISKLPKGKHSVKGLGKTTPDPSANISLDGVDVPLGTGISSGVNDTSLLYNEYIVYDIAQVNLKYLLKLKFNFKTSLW
row,SMILES,PARP1 L713F-nLuc/akaLuc ratio
1,Cc1cc(CN2CCN(c3c(Br)cnc4nc(-c5ccc(N6CCN(C)CC6)cc5)[nH]c34)CC2)no1,1.37
2,Nc1ncn([C@H]2C[C@H](O)[C@@H](CO)O2)c(=O)n1 [Decitabine],3.01 (active)
3,CCN(CC)c1ccc(C=NNC(=O)c2ccncc2)c(O)c1,0.543
4,CN1CCC(COc2cnc(-c3cccc(Cn4nc(-c5cccc(C#N)c5)ccc4=O)c3)nc2)CC1,0.968
5,O=C(O)CCNC(=S)NCCCC[C@H](NS(=O)(=O)c1cccc(F)c1)C(=O)N[C@@H](Cc1c[nH]c2ccccc12)C(=O)NC1CCC1 [SIRT5 inhibitor 1],0.907
6,N#Cc1ccc2[nH]c(O)c(-c3ccc(CN4CCOCC4)cn3)c2c1,0.881
7,CCNC(=O)C#Cc1ccc2c(C(=Nc3ccc(CN(C)C)cc3)c3ccccc3)c(O)[nH]c2c1,0.604
8,CN(C)C(=O)/C(C#N)=C/c1ccc(-c2nc3cnc4[nH]ccc4c3n2C2CCCCC2)o1,1.08
9,Cn1cccc1/C=C1\C(=O)NC(=O)c2ccccc21,3.34 (active)
10,Oc1cc(O)c2cc(O)c(-c3cc(O)c(O)c(O)c3)[o+]c2c1 [Delphinidin (chloride)],1.09
11,COc1cc(Nc2ncc3c(n2)-c2ccc(Cl)cc2C(c2c(F)cccc2OC)=NC3)ccc1C(=O)O [Alisertib],0.939
12,O=C1c2ccccc2C(=O)c2c(NCCc3ccc(O)cc3)ccc(NCCc3ccc(O)cc3)c21,0.91
